# Shown are actives, neighbours in structure and some others; about 9.4% of the full set was active somewhere.
# SARS PLpro yeast = qHTS of Yeast-based Assay for SARS-CoV PLP. hit rate 0.19% among 330,000. S. cerevisiae expressing SARS-CoV PLpro, growth rescue. AID 485353, 2010. Potency, µM (titrated, usually from 32.9 µM), for inactives: at the top dose activity, positive = growth rescue, actives largely listed as activators; calls by dose curve; further: 0% is about no effect; nearly all actives have a fitted effect of over 55% in size
# AMA1-RON2 inh = qHTS for Inhibitors of AMA1-RON; Towards Development of Antimalarial Drug Lead: Primary Screen; Plasmodium falciparum AMA1 (3D7) - RON2 peptide interaction; AlphaScreen AMA1-biotinylated RON2 peptide binding; Potency, µM (doses to about 58.2 µM), without a hit: at the top dose activity change, negative = inhibition, actives largely listed as inhibitors; hit rate 0.2% among 360,000;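 further: 0% = vehicle wells and -100% = peptide control; nearly all actives have a fitted effect of over 45% in size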
#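 AMA1 (3D7) with his tag at 25 nM final met compounds first, then biotinylated RON2 peptide at 25 nM; detection used donor plus acceptor beads, 10 µg/mL apiece, read by AlphaScreen after 30 min at room temperature.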
# Pf growth 48h = Primary qHTS for delayed death inhibitors of the malarial parasite plastid, 48 hour incubation; P. falciparum luciferase growth in erythrocytes, 48 h; Potency, µM (top dose mostly 28.7 µM), inactives show at the highest dose activity change, negative = inhibition, hits mostly inhibitors; hit rate 5.9% among 310,000; AID 504832, 2011; further: on the % scale 0 is the no-effect control and ±100 the full control effect
#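 Growth was read as firefly luciferase luminescence after a 48 h, 37 C, 5% CO2 exposure of compounds to reporter-bearing P. falciparum cultures (0.1% parasitemia, 2% hematocrit final) in Albumax-supplemented RPMI 1640.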
# Pf growth 96h = Primary qHTS for delayed death inhibitors of the malarial parasite plastid, 96 hour incubation; hit rate 6.9% among 320,000; Potency, µM (series often up to 28.7 µM), without a hit: at the top dose activity change, negative = inhibition, hits mostly inhibitors; P. falciparum luciferase reporter growth, 96 h; AID 504834, 2011; further: on the % scale 0 is the no-effect control and ±100 the full control effect
#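 Delayed-death screen, second-generation endpoint: infected erythrocytes, 2% hematocrit, 0.05% parasitemia final; 96 hours at 37 C, 5% CO2; luciferase detection reagent; luminescence decrease equals reduced growth.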
# * marks the source's active call; other numbers are inactive results; ? = inconclusive; . = no result shown; [ ] = remark or other dose. Unless noted, the call rests on the fitted dose curve; in most records, active means well fitted curve in the direction sought with a large enough effect; inconclusive means small, poorly fitted or top-dose-only effect, or another doubt; inactive means no such curve, though single readings can be large; an effect the other way counts as inactive or inconclusive. Potency means the concentration at half of the fitted maximal effect.
SMILES,SARS PLpro yeast,AMA1-RON2 inh,Pf growth 48h,Pf growth 96h
CC(CCc1ccc(O)cc1)NC(c1ccccc1)c1ccc(Cl)cc1 (centres undefined),4%,-6%,9.3µM*,?
CCCc1nc2ccc(NC(=O)c3ccco3)cc2c(=O)n1Cc1ccccc1Cl,14%,-7%,2.3µM*,0%
COc1ccc(N2C(=O)/C(=C/c3ccc([N+](=O)[O-])cc3)C=C2c2ccccc2)cc1,2%,-21%,?,13µM*
O=C(CN1CCc2ccccc2C1)Nc1ccccc1N1CCCCCC1,-11%,-23%,13µM*,.
C/C(=N/NC(=O)c1ccc(Br)s1)c1cccnc1,-1%,33%,39%,7.4µM*
CCn1cc(/C=C/C(=O)Nc2ccn(Cc3c(F)c(F)cc(F)c3F)n2)cn1,-13%,-13%,?,13µM*
COc1ccc(N2CCN(c3cc(C)c4ccc(C)cc4n3)CC2)cc1,-8%,?,-19%,0%
CCCCNC(=O)CSc1nnc(-c2cccc(S(=O)(=O)N3CCOCC3)c2)o1,-9%,-9%,13µM*,?
Cc1c(C(=O)NCc2cccnc2)oc2ccccc12,2%,-9%,-3%,3%
CN(C(=O)c1ccc(NC(=O)Cc2cccc(NC(=O)C3CCCN(C(=O)C4CCC4)C3)c2)cc1)C1CCCC1 (centres undefined),1%,23%,12µM*,?
COc1ccc(OCC(=O)Nc2ccccc2N2CCCCC2)cc1,-14%,6%,?,-22%
CC(=O)NS(=O)(=O)c1ccc(NC(=O)c2cccc(S(=O)(=O)N3CCc4ccccc43)c2)cc1,0%,-15%,0%,-7%
O=C(CSc1nnnn1-c1ccccc1)NCC1(N2CCCCC2)CCCCC1,3%,-11%,?,?
Cc1nc(NC(=O)c2ccco2)sc1-c1csc(Nc2ccc(Cl)cc2)n1,-6%,9%,9.3µM*,9.3µM*
Cc1ccc(S(=O)(=O)N2CCN(C(=O)CSc3nnc(-c4ccco4)o3)CC2)cc1,-1%,-7%,.,10µM*
O=S(=O)(NCC(c1cccnc1)N1CCN(Cc2ccccc2)CC1)c1cc(F)ccc1F (centres undefined),-3%,-7%,?,10µM*
O=C(Nc1cccc(Cl)c1)Nc1nnc(CC2=CCCCC2)s1,-2%,-22%,15µM*,?
Cc1cc(C)c2nc(-c3cccc(Cl)c3)c(C)c(C(=O)N3CCOCC3)c2c1,-23%,9%,12µM*,?
CCC(=O)N1CCN(c2ccccc2NC(=O)COc2ccc(C(C)C)cc2)CC1,-11%,8%,10µM*,?
COc1ccc(S(=O)(=O)N(C)c2ccc(C(=O)N3CCCC3)cc2)cc1OC,3%,4%,-7%,7%
Cc1ccc(NC(=S)NC2CC3CCCC(C2)N3Cc2cccs2)cc1 (centres undefined),-6%,-1%,?,-26%
O=C(Nc1nnc(CC2=CCCCC2)s1)Nc1ccccc1F,1%,0%,-11%,57%
O=C(CNC(=O)c1ccccc1Cl)OC1CCOC1=O (centres undefined),-2%,5%,3%[5.75 µM],42%
Cc1ccc(Nc2nc3ccccc3n3cnnc23)c(Cl)c1,-1%,-1%,18%,16%
COc1ccc(S(=O)(=O)N2CCN(C(=O)c3c(C)nn(-c4ccccc4)c3Cl)CC2)cc1,-4%,-9%,0%,4.7µM*
SMILES,SARS PLpro yeast,AMA1-RON2 inh,Pf growth 48h,Pf growth 96h
Cc1ccc(S(=O)(=O)C(C#N)c2nc3ccccc3nc2N2CCN(C)CC2)cc1C (centres undefined),-1%,18%,7%,.
COc1ccc2c3c(c(=O)oc2c1)C1O[C@](CCCCN2C(=O)c4ccccc4C2=O)(Cc2cc(OC)c(OC)cc21)O3,10%[6.58 µM],.,1.5µM*,41%[5.75 µM]
CCN(CC)S(=O)(=O)c1ccc(N2CCCC2)c(NC(=O)Cc2ccccc2)c1,-1%,-5%,?,?
COc1ccccc1N1C(=O)N(C(C)=O)C2C1Nc1ccccc1N2C (centres undefined),0%,16%,4.7µM*,?
COc1ccccc1C(=O)COC(=O)c1cccc(-n2cnnn2)c1,-1%,18%,50%,24%
C#CCNC(=O)C1=C[C@H](c2ccc(C(F)(F)F)cc2)[C@@H](CCCO)[C@H](OCC)O1,1%,0%,-5%,?
CN(C)CCCN1c2ccccc2CCc2ccc(Cl)cc21,-13%,-13%,13µM*,?
CN(C[C@@H](CC1CCCCC1)N(C[C@H](Cc1ccccc1)N(CCc1ccccc1)N=O)N=O)N=O,-1%,-2%,?,12µM*
COc1ccccc1NC(=S)NC(NC(=O)c1ccco1)C(Cl)(Cl)Cl (centres undefined),27%,-8%,?,33%
COc1ccccc1NC(=O)COc1coc(CN2CCN(c3ccccc3)CC2)cc1=O,-1%,0%,13µM*,?
CC[C@H]1OC(=O)[C@H](C)C(=O)[C@H](C)[C@@H](OC2O[C@H](C)C[C@H](N(C)C)[C@@H]2O)[C@@](C)(OC)C[C@@H](C)C(=O)[C@@H](C)C2N(CCCCn3cnc(-c4cccnc4)c3)C(=O)O[C@@]21C (some centres undefined),.,.,?,13µM*
CN[C@@H]1C[C@@H](c2ccc(Cl)c(Cl)c2)c2ccccc21,-8%,.,15µM*,13µM*
CCOC(=O)c1nnn(CC(=O)N2N=C(c3cc(C)ccc3C)CC2c2ccc(OC)cc2)c1C(=O)OCC (centres undefined),2%,-4%,15µM*,9.3µM*
COC(=O)c1scc(C)c1NC(=O)c1ccc(Cl)cc1,-1%,-9%,-6%,42%
O=C(COc1ccc(Cl)cc1Br)Nc1ccccc1N1CCCC1,-38%,?,?,?
O=[N+]([O-])c1c(Nc2ccccc2O)ccc2nonc12,-7%,-4%,14%,-31%
CCN(CC)CCNc1nc(-c2ccccc2)nnc1C(F)(F)F,1%,-3%,-21%,?
O=[N+]([O-])c1cccc(-c2ccc(/C=N/Nc3nc(N4CCCCC4)nc(N4CCCCC4)n3)o2)c1,-1%,-6%,2.3µM*,11%
CCCNC(=O)N1[C@H]2CC[C@@H]1C(C(=O)OC)=C(c1ccc(F)cc1F)C2,-1%,0%,39%,29%
N#CC1(NC(=O)COC(=O)c2ccccc2[N+](=O)[O-])CCCCC1,2%,15%,32%,-15%
COc1ccccc1Nc1nc(-c2ccc3c(c2)NC(=O)CO3)cs1,-2%,5%,0%,0%
Cc1ccc(C)c(OC(=O)c2cccnc2Cl)c1C,0%,-3%,12%,22%
O=C(Nc1cc(C(F)(F)F)ccc1Cl)C1CCN(c2nnc(-n3cccc3)s2)CC1,-6%,-1%,8.3µM*,11%
CCc1c(C)nc2ncnn2c1N1CCCC(C(=O)NCc2cccs2)C1 (centres undefined),1%,14%,-17%,30%
c1ccc(-c2noc(CN3CCN(c4ccccc4)CC3)n2)cc1,7%,-11%,.,7.4µM*
